# Experimental data taken from PubChem BioAssay AID463173 (ICCB-Longwood Screening Facility, Harvard Medical School, 2010).
# Hit rate of the full screen: of about 52,000 compounds, about 4,300 (8.3%) were called active. No stated cut-off is given here; in the data, active means survival mostly below about 52% (no sharp cut-off); inactive means mostly above about 56%. Shown is part of a subset that was picked to be rich in actives.
# System: DeltatarO mutant
# Experiment: growth inhibition of S. aureus wild type versus tarO mutant, primary screen, teichoic acid synthesis inhibitors, RN4220, OD600 (AID 463173)
# Conditions: OD600, 18 h, stronger effect = lower value, screened at 18.75 µg/mL (by protocol)
row,SMILES,survival
1,CCC(C)c1ccc(NC(=O)C2CCCN(c3ncccn3)C2)cc1 (configuration not stated),81% (inactive)
2,CC(C)(C)OC(=O)N1CCC(c2c(C(=O)NCc3cccs3)cnn2-c2cccc(F)c2)CC1,-5% (active)
3,CC1CCN(C(=O)c2cc(-c3ccc(Br)cc3)on2)CC1,51% (inactive)
4,Cc1nc(SCCOc2ccccc2F)[nH]c(=O)c1Cc1ccccc1,75% (inactive)
5,COC(=O)CN(c1ccccc1Cl)S(C)(=O)=O,52% (inactive)
6,COc1ccc(Cl)cc1C1CC(=O)Nc2cc3c(cc21)OCCO3 (configuration not stated),102% (inactive)
7,CCOC(=O)c1ccc(N2C(=O)c3[nH]nc(-c4ccc(OC)cc4)c3C2c2ccc(C)cc2)cc1 (configuration not stated),81% (inactive)
8,CCOc1ccc(C2C=C(c3cccc(OC)c3)Nc3nnnn32)cc1 (configuration not stated),45% (active)
9,COc1cccc(CNS(=O)(=O)c2cc3[nH]c(=O)c(=O)[nH]c3cc2C)c1,67% (inactive)
10,COc1ccc(NC(=O)c2c(NCc3sccc3C)sc3c2CCCCC3)c(OC)c1,85% (inactive)
11,COc1ccc(-c2csc(-c3c(N)c(C(=O)c4ccc(OC)c(OC)c4)n4ccccc34)n2)cc1,75% (inactive)
12,O=C(CSc1ncc(-c2ccccc2)[nH]1)Nc1cccc(Br)c1,9% (active)
13,Cc1ccc(NC(=O)Cn2nnc(C(=O)NCCc3ccccc3)c2N)cc1C,46% (active)
14,Cc1cccc(NC(=O)c2c(NC(=O)c3ccco3)sc3c2CCC(C(C)(C)C)C3)c1 (configuration not stated),85% (inactive)
15,COc1ccc(C)cc1NS(=O)(=O)c1ccc2c3c(cccc13)C(=O)N2,58% (inactive)
16,CCCCn1cc2c(c1-c1ccc(Br)cc1)c(=O)n(C)c(=O)n2C,58% (inactive)
17,COc1ccc(Cl)cc1Nc1sc(C(=O)c2ccccc2)c(N)c1C(=O)Nc1ccccc1,103% (inactive)
18,CCc1ccc(NC(=O)Cn2c(=O)n(Cc3ccco3)c(=O)c3cccnc32)cc1,82% (inactive)
19,Cc1ccc(C(=O)Nc2cccc(OCc3cc(=O)n4c5c(sc4n3)CCCC5)c2)cc1,118% (inactive)
20,COc1cccc(Cn2c(=O)n(Cc3ccccc3)c(=O)c3c2c2cc(OC)ccc2n3C)c1,64% (inactive)
21,Cc1ccc(-n2nc3c(=O)n(C(C)C(=O)NCc4ccccc4C)nc(C)c3c2C)cc1 (configuration not stated),94% (inactive)
22,COC(=O)c1cc2sccc2n1Cc1nc(-c2ccc(C)cc2)oc1C,28% (active)
23,Cc1ccc2nc(N3CCN(c4cccc(Cl)c4)CC3)c(-n3nc(C)cc3C)nc2c1,0% (active)
24,N#C/C(=C/Nc1cccc2ccccc12)c1nc2ccccc2o1,54% (inactive)
25,NC1CCC(c2ccccc2)CC1 (configuration not stated),78% (inactive)

row,SMILES,survival
1,Cc1ccc(-c2noc(-c3ccccc3NC(=O)C3CC(=O)N(c4ccc(C)cc4)C3)n2)cc1 (configuration not stated),48% (inactive)
2,CCOc1ccc(CNS(=O)(=O)c2c(C(=O)N3CCC(C)CC3)c(C)n(C)c2C)cc1OC,81% (inactive)
3,CCOC(=O)c1cc(-c2ccccc2)n(CCC(=O)Nc2ccc(Cl)c(C(F)(F)F)c2)c1C,102% (inactive)
4,CCOC(=O)c1ccc(-n2c(CCC(=O)O)ccc2-c2ccc(Br)cc2)cc1,19% (active)
5,O=C(CCCn1c(=O)c2sccc2n(Cc2c(F)cccc2Cl)c1=O)NCc1ccccc1,138% (inactive)
6,CCOc1ccc(C(=O)/C=C/c2cn(CC(O)CN3CCc4ccccc43)c3ccccc23)cc1 (configuration not stated),56% (inactive)
7,COc1ccc(-c2nc3ccccc3s2)cc1NC(=O)c1cccc([N+](=O)[O-])c1C,38% (active)
8,CCCCOc1ccccc1Cn1c(=O)sc2ccccc21,-2% (active)
9,CCn1c(SCc2ccccc2Cl)nc(=O)c2c(C(=O)OC)cc(C3CC3)nc21,77% (inactive)
10,CCOC(=O)c1ccc(N2C(=O)c3n[nH]c(-c4ccco4)c3C2c2ccc(OC)cc2OC)cc1 (configuration not stated),89% (inactive)
11,Cc1oc(-c2ccccc2Cl)nc1CS(=O)CC(=O)NCc1ccccc1Cl (configuration not stated),54% (inactive)
12,CCN(CCCNC(=O)CSc1cc(=O)n(C)c2cc(Cl)ccc12)c1cccc(C)c1,90% (inactive)
13,CN(C)c1ccc(C(CNC(=O)c2ccccc2F)N2CCc3ccccc32)cc1 (configuration not stated),105% (inactive)
14,Cc1ccc(-c2cnc(NCc3ccc(C(C)C)cc3)n2C)cc1,-4% (active)
15,Cc1nn(C(=O)COc2ccc(Cl)cc2)c(C)c1Sc1ccccc1,87% (inactive)
16,CCCC(CCC)C(=O)Nc1nnc2n1CCS2,82% (inactive)
17,Cc1cccc(-c2nc(SCc3ccc(Br)cc3)n3[nH]c(=O)cc3n2)c1,92% (inactive)
18,CCNc1nc2c(c(=O)[nH]c(=O)n2C)n1CC(O)COc1ccc(Cl)cc1Cl (configuration not stated),180% (inactive)
19,O=C(CCn1nc(-c2ccccc2)c2ccccc2c1=O)Nc1ccccc1,69% (inactive)
20,CCc1ccccc1N(CC)C(=O)c1c(C)oc2ncnc(N3CCOCC3)c12,96% (inactive)
21,CC1=C(C(=O)Nc2ccc(Cl)cc2)C(c2cccs2)n2nc(SCc3cccc(Cl)c3)nc2N1 (configuration not stated),89% (inactive)
22,COc1cccc(N2CCN(Cc3cc(=O)oc4cc(C)ccc34)CC2)c1,70% (inactive)
23,O=C(NCc1ccccc1)c1c2c(nc3ccccc13)C(=O)N(C1CCCCC1)C2,69% (inactive)
24,CCN(CC)C(=O)c1sc2c(c1C)c(=O)n(-c1ccccc1)c(=O)n2Cc1cc(=O)n2ccccc2n1,47% (active)
25,O=C(CSc1nccn1Cc1ccc(Cl)cc1)Nc1ccc2c(c1)OCCO2,94% (inactive)

row,SMILES,survival
1,Cc1ccccc1N(C)S(=O)(=O)c1nnc(NC(=O)c2ccco2)s1,94% (inactive)
2,COc1ccc(-c2noc(-c3cccc(OC)c3OC)n2)cc1,8% (active)
3,O=C(c1ccccc1)N1CCC(c2nc3c(nnn3Cc3ccccc3)c(=O)[nH]2)CC1,13% (active)
4,Cc1ccccc1Nc1c(-c2ccc(N3CCOCC3)cc2)nc2ncccn12,83% (inactive)
5,Cc1ccc(CN2CCSc3ccc(C(=O)Nc4ccc(C)cc4)cc32)cc1,105% (inactive)
6,Fc1ccc(C(c2nnc(-c3ccccc3)o2)N2CCN(c3cccc(Cl)c3)CC2)cc1 (configuration not stated),91% (inactive)
7,Cc1ccc2c(c1)-c1ncc(C(=O)c3ccccc3O)cc1CO2,3% (active)
8,O=C(C1CCN(S(=O)(=O)c2ccc3c(c2)OCCO3)CC1)N1CCN(c2nc3ccccc3s2)CC1,109% (inactive)
9,COC(=O)c1cc2occc2n1Cc1cccc(C)c1,-6% (active)
10,Cc1ccc(NC(=O)CSc2nc3c([nH]c4ccccc43)c(=O)n2-c2ccccc2)c(C)c1,96% (inactive)
11,O=C(Nc1ccc2oc(-c3cccnc3)nc2c1)c1ccc(-c2ccc(OC(F)(F)F)cc2)o1,79% (inactive)
12,CCOc1cc(C2c3c(oc4ccccc4c3=O)C(=O)N2c2ccccn2)ccc1O (configuration not stated),109% (inactive)
13,Cc1cccc(NC(=O)c2cc(S(=O)(=O)NCCc3ccccc3)ccc2F)c1C,73% (inactive)
14,Cn1c(Oc2cccc(Cl)c2)nc2c1c(=O)n(Cc1ccccc1Cl)c(=O)n2C,66% (inactive)
15,Nc1nnc2c(n1)[nH]c1ccccc12,81% (inactive)
16,Cc1ccc(NC(=O)CCS(=O)(=O)c2ccc3c(c2)oc(=O)n3C)c(Br)c1,80% (inactive)
17,COc1ccccc1C(=O)Nc1c(C(=O)N(C)c2ccccc2)sc2nc(C)cc(C)c12,58% (inactive)
18,COc1ccc(C(=O)NCCn2cc(SCC(=O)Nc3ccc4c(c3)OCCO4)c3ccccc32)cc1,153% (inactive)
19,CC[n+]1c(C)sc2sc3ccccc3c21,68% (inactive)
20,Cc1cc(C)cc(OCC(=O)N(Cc2ccc(Cl)cc2)C2CCS(=O)(=O)C2)c1 (configuration not stated),59% (inactive)
21,CCOc1ccccc1C(=O)Nc1c(C(=O)Nc2ccc(F)cc2)oc2ccccc12,83% (inactive)
22,Cc1ccc(NC(=O)CC2Nc3cccc4cccc(c34)NC2=O)cc1 (configuration not stated),61% (inactive)
23,CCOc1ccc(NC(=O)c2c(NC(=O)Cc3ccccc3)sc3c2CCC(C)C3)cc1 (configuration not stated),46% (inactive)
24,COc1ccc(-c2cc(C(F)(F)F)n3nc(C(=O)Nc4cc(C(F)(F)F)ccc4Cl)cc3n2)cc1OC,152% (inactive)
25,COc1ccc(OC)c(CCNc2ncnc3onc(-c4ccc(Cl)cc4)c23)c1,94% (inactive)

row,SMILES,survival
1,CCn1cc(C(=O)NCc2ccccc2)c(=O)c2cc(S(=O)(=O)N3CCc4ccccc4C3)ccc21,73% (inactive)
2,Cn1c(=O)n(C)c2cc(N3CCOCC3)c(NC(=O)c3ccc(Cl)cc3)cc21,87% (inactive)
3,Cn1c(C(=O)N(Cc2ccccc2)C(C)(C)C)cc2sccc21,109% (inactive)
4,CC(C)c1ccc(N2C(=O)N(Cc3ccccc3Cl)c3ccccc3S2(=O)=O)cc1,86% (inactive)
5,O=S(=O)(Nc1ccc(-c2ccc(N3CCCC3)nn2)cc1)c1cc(F)ccc1F,96% (inactive)
6,Cc1cc(N)c(O)cc1C,61% (inactive)
7,O=C(NCC(c1cccnc1)N1CCc2ccccc21)c1cccc(F)c1 (configuration not stated),44% (active)
8,COc1cccc(NC(=O)Nc2cccc(-c3cn4cccnc4n3)c2)c1,78% (inactive)
9,Cc1ccc(CCNC(=O)c2ccc(Nc3nc4ccccc4n4nnnc34)cc2)cc1,72% (inactive)
10,CCC(C(=O)Nc1cc(F)ccc1F)n1nc(-c2cc(C)ccc2C)ccc1=O (configuration not stated),38% (active)
11,Cc1ccc(NC(=O)Cn2c(=O)ccc3cc(S(=O)(=O)N4CCCC4)ccc32)cc1N(C)C,32% (active)
12,CCCCOc1ccc(C(=O)N(Cc2ccc(C(C)C)cc2)C2CCS(=O)(=O)C2)cc1 (configuration not stated),22% (active)
13,CC(=O)c1cccc(NS(=O)(=O)c2cccc(S(=O)(=O)c3ccc(Br)cc3)c2)c1,55% (inactive)
14,O=C(CN1C=NS(=O)(=O)c2ccccc21)Nc1ccc(F)cc1,87% (inactive)
15,CCS(=O)(=O)c1ncc(N(Cc2ccccc2)Cc2ccco2)c(C(=O)Nc2ccc(C)c(C)c2)n1,52% (inactive)
16,COCCc1nn2c(=O)cc(COC(=O)COc3ccccc3C)nc2s1,73% (inactive)
17,COc1ccc(OC)c(C2CC(=O)Nc3c2c(=O)n(C)c2ncnn32)c1 (configuration not stated),166% (inactive)
18,CCC1CCCCN1CCCNC(=O)c1cc2c(Cl)nc3ccccc3c2s1 (configuration not stated),101% (inactive)
19,COc1cccc2c1Oc1ncccc1N(c1ccc(C(=O)NCc3ccccc3C)s1)C2,84% (inactive)
20,O=C(Nc1ccc(Cl)c(-c2nc3cc(Cl)ccc3o2)c1)c1cc2ccccc2o1,70% (inactive)
21,Cc1ccc(/C=C/c2nc3ccccc3[nH]2)cc1,67% (inactive)
22,COc1cccc(CNC(=O)CCc2c(C)nn(-c3ccc(N4CCOCC4)nn3)c2C)c1,100% (inactive)
